Shown are actives, neighbours in structure and some others; about 1.4% of the full set was active somewhere.
eLon inh = inhibitors of E. coli Lon protease, primary screen, biochemical, fluorescence polarization; P0A9M0; purified E. coli Lon protease; inhibition, % at 7.94 µM; 360,000 compounds, 0.42% hits; AID 602123, 2011; in the data active means inhibition above about 13%, passing the limit was not always enough;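 further: 0% = enzyme with probe and DMSO and 100% = no enzyme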
MCL1-BIM inh = inhibitors of MCL1 binding to BIM-BH3, primary screen, biochemical, fluorescence polarization | Induced myeloid leukemia cell differentiation protein Mcl-1 (Homo sapiens), Q07820 | GST-MCL1 / FITC-Bim-BH3 fluorescence polarization | inhibition, % at 10.9 µM | 320,000 compounds, 0.68% hits | AID 2057, 2009;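 active means inhibition above the mean inhibition of all tested compounds plus 3 SD, set per campaign, cut at about 40% in these data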;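 further: 0% = DMSO wells and 100% = unlabeled Bim-BH3 peptide control; higher means more loss of mP so more displacement of Bim peptide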
GLD-1 TGE inh = GLD-1/TGE RNA complex disruptors, primary screen, biochemical, fluorescence polarization. Female germline-specific tumor suppressor gld-1 (Caenorhabditis elegans), Q17339. purified GLD-1 + fluorescein TGE RNA. inhibition, % at 5.96 µM. 320,000 compounds, 0.44% hits;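 active means percent inhibition above a per-plate cutoff, the plate mean of test compounds plus 3 SD, cut at about 30% in these data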;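 further: 0% = DMSO wells with GLD-1 and probe and 100% = wells lacking GLD-1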
Target sequence (Q17339 whole entry, looked up): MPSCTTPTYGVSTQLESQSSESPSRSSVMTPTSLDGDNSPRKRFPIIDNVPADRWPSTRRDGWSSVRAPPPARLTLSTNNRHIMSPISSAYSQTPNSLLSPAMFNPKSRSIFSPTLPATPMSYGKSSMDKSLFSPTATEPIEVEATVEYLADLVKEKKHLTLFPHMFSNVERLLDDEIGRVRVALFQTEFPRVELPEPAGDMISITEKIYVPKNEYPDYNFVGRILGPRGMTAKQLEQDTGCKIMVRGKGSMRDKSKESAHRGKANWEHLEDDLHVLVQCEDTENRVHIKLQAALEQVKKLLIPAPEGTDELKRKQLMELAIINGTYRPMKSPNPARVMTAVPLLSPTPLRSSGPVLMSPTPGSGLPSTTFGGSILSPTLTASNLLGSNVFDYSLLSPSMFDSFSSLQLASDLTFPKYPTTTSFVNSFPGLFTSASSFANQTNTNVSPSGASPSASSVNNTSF
MEX-5 binding = MEX-5 zinc finger RNA-binding disruptors – biochemical, C. elegans, fluorescence polarization, MLPCN library, primary screen. Zinc finger protein mex-5 (Caenorhabditis elegans), Q9XUB2. MEX-5/FITC-TCR2 RNA binding; active compounds read low. activity score (negative = inhibition of binding), % at 10 µM. 300,000 compounds, 0.38% hits. AID 1832, 2009;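 active means inhibition past about -25% in most replicates, and total fluorescence under double the plate's negative control median, limit read from the data; inconclusive means replicates evenly split on the limit, or fluorescence at least double controls; inactive means too little inhibition in most replicates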;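 further: 0% = DMSO and -100% = 5 µM competing unlabeled TCR2 RNA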
BCLXL inh = inhibitors of human Bcl-xL, primary screen, biochemical, fluorescence polarization, HTS; inhibition, % at 10.9 µM; Bcl-2-like protein 1 (Homo sapiens), Q07817; 320,000 compounds, 0.7% hits; GST-Bcl-xL / FITC-Bim BH3 peptide fluorescence polarization; AID 2129, 2009;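 active means inhibition above the mean of all tested compounds plus 3 SD, cutoff set per campaign, cut at about 30% in these data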;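 further: 0% = DMSO wells and 100% = unlabeled Bim-BH3 peptide competitor; inhibitors lower millipolarization by displacing the labeled peptide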
EBV gp42 inh = Epstein-Barr virus gp42 inhibitors, primary screen, biochemical, uHTS, fluorescence polarization; Fluorescence polarization binding assay, mP read-out; inhibition, % (tested at 21.74 µM); 220,000 compounds, 0.42% hits; AID 1085, 2008; in the data active means inhibition above about 50%
Target sequence (Q1HVG2 whole entry, looked up): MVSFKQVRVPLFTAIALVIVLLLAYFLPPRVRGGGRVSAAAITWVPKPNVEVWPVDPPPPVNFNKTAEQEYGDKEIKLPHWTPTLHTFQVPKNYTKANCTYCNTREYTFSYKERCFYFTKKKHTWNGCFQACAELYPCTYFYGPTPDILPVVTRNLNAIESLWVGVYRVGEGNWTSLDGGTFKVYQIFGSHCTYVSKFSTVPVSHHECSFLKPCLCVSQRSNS
Bcl-xL conf = Bcl-xL inhibitors blocking Bim BH3 binding, confirmation, counter-screen for MCL1 inhibitor project, biochemical, fluorescence polarization; AID 2166, 2009; shares compounds with MCL1-BIM inh; GST-Bcl-xL / FITC-Bim BH3 peptide FP binding; 1,700 compounds, 54% hits; inhibition, % at 10.9 µM;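 active means inhibition above a cutoff equal to the mean inhibition of all tested compounds plus 3 SD, cut at about 30% in these data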;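 further: 0% = DMSO wells and 100% = unlabeled Bim BH3 control peptide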
MCL1 BIM confirm = inhibitors of MCL1 binding to BIM-BH3, confirmation, biochemical, fluorescence polarization, triplicate. GST-MCL1 / FITC-Bim-BH3 fluorescence polarization. AID 2168, 2009. shares compounds with MCL1-BIM inh. 1,700 compounds, 61% hits. inhibition, % at 10.9 µM;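 active means inhibition above the average of all tested compounds plus 3 SD, cut at about 40% in these data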;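 further: 0% = DMSO wells and 100% = unlabeled Bim-BH3 control peptide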
GLD-1 TGE cf = GLD-1/TGE RNA binding inhibitors, retest, confirmation, biochemical, fluorescence polarization, triplicate | inhibition, % at 5.96 µM | shares compounds with GLD-1 TGE inh | GLD-1/FL-TGE RNA fluorescence polarization | 550 compounds, 10% hits | AID 2459, 2010;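 active means average inhibition across triplicates above the hit cutoff set in the primary screen, cut at about 32% in these data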;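 further: 0% = GLD-1 with RNA probe and DMSO and 100% = wells lacking GLD-1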
E coli Lon conf = E. coli Lon protease inhibitor retest, confirmation, biochemical, fluorescence polarization | 1,400 compounds, 31% hits | purified E. coli Lon | inhibition, % at 7.94 µM | shares compounds with eLon inh; in the data active means inhibition above about 16%;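 further: 0% = enzyme with probe and DMSO and 100% = no enzyme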
An asterisk follows results filed as active; ? = inconclusive; nt = no result shown; + = active, no number; ! = repeats disagree.

SMILES	eLon inh	MCL1-BIM inh	GLD-1 TGE inh	MEX-5 binding	BCLXL inh	EBV gp42 inh	Bcl-xL conf	MCL1 BIM confirm	GLD-1 TGE cf	others
CN1C[C@H](CNC(=O)OCc2ccccc2)C[C@@H]2c3cccc4c3c(cn4C)C[C@H]21	75.8*	66.9*	52.7*	-6.9	52.3*	20.5	23.8	39.1	5.9	E coli Lon conf=35.9*
O=C(N/N=C/c1c(O)n(-c2ccccc2)c(=S)[nH]c1=O)c1ccccc1	4.0	8.9	4.1	-8.2	6.6	-6.0	nt	nt	nt
CC12CCC(O)CC1CCC1C2CCC2(C)C(C(=O)CO)CCC12 (stereo not given)	-10.8	nt	nt	nt	nt	nt	nt	nt	nt
CCN1/C(=C/C=C/C2=[N+](CC)c3ccccc3C2(C)C)C(C)(C)c2ccccc21	+	nt	nt	nt	nt	nt	nt	nt	nt	E coli Lon conf=+
O=[N+]([O-])c1ccc(N(CCO)CCO)c2c1no[n+]2[O-]	65.8*	nt	nt	nt	nt	nt	nt	nt	nt	E coli Lon conf=31.5*
COc1ccc2c(c1)c(C(=O)O)c(C)n2CC(C)C	-0.4	-4.8	-1.8	-2.5	2.4	-20.2	nt	nt	nt
C[n+]1c2ccccc2nc2ccc(NCCO)cc21	45.0	81.8*	34.0*	-21.2	73.2*	nt	77.9*	84.0*	14.1
C=C(C)CN1CC[C@]23c4c5ccc(O)c4O[C@H]2c2[nH]c4ccccc4c2C[C@@]3(O)C1C5	nt	4.5	5.5	-3.8	1.1	1.9	nt	nt	nt
COC(=O)C1=C(c2cccc(OCc3ccccc3)c2)C[C@@H]2CC[C@H]1N2C(=O)NCc1cc(C)oc1C(F)(F)F	26.2*	0.1	0.7	nt	4.3	nt	nt	nt	nt	E coli Lon conf=-3.5
CNC(=O)Oc1c(C)[nH]ccc1=O	11.3	nt	nt	nt	nt	nt	nt	nt	nt
CCC(CO)NC(=O)C1C=C2c3cccc4[nH]cc(c34)CC2N(C)C1 (stereo not given)	59.0	46.7*	34.8*	-14.7	46.6*	22.4	96.1*	111.0*	8.7
Cc1ccc2cc(C=C(C#N)C#N)c(Cl)nc2c1	163.9*	+	167.0*	?	196.3*	29.8	-117.9	-202.5	nt	E coli Lon conf=82.9*
O=C(OC1CC2CCC(N2)C1C(=O)O)c1ccccc1 (stereo not given)	-13.3	nt	1.4	nt	nt	nt	nt	nt	nt
CC(=NCCC1=CCCCC1)c1c(O)[nH]c(=O)[nH]c1=O	-6.6	8.1	36.6*	3.3	3.9	-19.4	nt	nt	-2.8
CN1CC[C@@]2(C)c3cc(O)ccc3N(C)C2O1 (stereo not given in full)	20.2	21.2	39.1*	-4.4	26.5	nt	nt	nt	1.8
O=C(CF)NC(NC(=S)Nc1ccccc1O)C(Cl)(Cl)Cl (stereo not given)	-10.8	-0.1	2.9	-2.8	6.2	-8.4	nt	nt	nt
CCCOC(=O)c1ccccc1C(=O)OCCC	6.0	-0.9	3.2	nt	4.0	nt	nt	nt	nt
CC[C@@H](CO)NC(=O)[C@@H]1C=C2c3cccc4c3c(cn4C)C[C@H]2N(C)C1	37.7	171.4*	112.2*	-30.9*	142.8*	52.6*!	28.5	41.5*	18.3
OCCOCCO	-6.3	-2.5	-2.0	nt	3.1	nt	nt	nt	nt
S=P(NC1CCCCC1)(N1CC1)N1CC1	2.0	48.4*	34.8*	1.4	50.2*	4.6	nt	nt	0.7
CNc1ccc2nc3ccccc3[n+](C)c2c1	94.8*	184.8*	29.9	-41.8*	147.4*	nt	117.6*	168.6*	nt	E coli Lon conf=106.4*
CN1CCN(c2ccc([N+](=O)[O-])c3no[n+]([O-])c23)CC1	130.6*	+	140.8*	-60.4*	196.8*	140.9*	149.4*	180.0*	nt	E coli Lon conf=101.7*
CN(C)C1C(=O)C(C(N)=O)=C(O)C2(O)C(=O)C3=C(O)c4c(O)cccc4C(C)(O)C3C(O)C12 (stereo not given)	2.5	105.0*	44.2*	-20.2	51.2*	nt	32.6*	84.4*	0.4
C[C@H](NC(=O)N1C[C@H]2C[C@@H](C1)c1cccc(=O)n1C2)C(=O)Nc1cccc(F)c1	-8.9	-5.2	1.3	-0.7	-2.1	nt	nt	nt	nt
CN1C(=O)C2C[C@@]3(Br)c4ccccc4N(OOSc4ccccc4)[C@H]3N2C(=O)[C@@H]1Cc1ccccc1 (stereo not given in full)	-3.0	-0.8	32.0*	1.4	1.2	nt	nt	nt	2.8
SMILES	eLon inh	MCL1-BIM inh	GLD-1 TGE inh	MEX-5 binding	BCLXL inh	EBV gp42 inh	Bcl-xL conf	MCL1 BIM confirm	GLD-1 TGE cf	others
CN1CC[C@@]2(C)c3cc(O)ccc3N(C)[C@@H]12	-0.5	nt	nt	nt	nt	nt	nt	nt	nt
Cc1cc(/C=C2/C(=O)NC(=O)N(c3ccccc3)C2=O)c(C)n1-c1ccc(F)cc1	-17.0	-1.7	0.9	-8.6	-4.4	nt	nt	nt	nt
CC1(O)CCN2C(=O)CCc3cccc1c32 (stereo not given)	16.2	66.4*	57.6*	nt	49.5*	nt	8.1	9.5	2.4
O=C(O)Cn1cc(/C=C2\C(=O)NC(=O)N(c3ccc(Cl)cc3)C2=O)c2ccccc21	-59.9	-19.9	-20.8	?	-12.8	nt	nt	nt	nt
Cc1c(C(=O)N2CCC3(CC2)OCCO3)oc2ccc(S(=O)(=O)N3CCCCC3)cc12	0.4	-4.3	-2.6	-5.7	2.1	-11.6	nt	nt	nt
Cc1ccc2c(c1)NP(=S)(Oc1ccccc1)N2 (stereo not given)	4.7	nt	nt	nt	nt	nt	nt	nt	nt
NS(=O)(=O)c1ccc(-c2ccc(C=C3C(=O)NC(=O)NC3=O)o2)cc1	-14.3	-5.3	-2.9	-2.3	5.3	nt	nt	nt	nt
CN1CC=C2C(C#N)=C(N)C(C#N)(C#N)C(c3ccncc3)C2C1 (stereo not given)	57.4*	163.5*	87.9*	-47.0*	136.2*	nt	37.0*	49.7*	nt	E coli Lon conf=81.1*

Source: PubChem BioAssay (several laboratories)
